ClpP mod = qHTS Assay for Activators of ClpP. 340,000 tested, 1.9% active. ATP-dependent Clp protease proteolytic subunit (Bacillus subtilis (strain 168)), P80244. purified B. subtilis ClpP, FRET peptide cleavage, 20 min. Potency, µM (titrated, usually from 57.5 µM), for inactives: top-dose activity change, negative = active; active means well fitted falling curve with a large enough effect; inconclusive means small, poorly fitted or top-dose-only effect; inactive means no such curve, though single readings can be large or run the other way; further: the source files actives as falling curves though it sought activators and does not explain the sign; nearly all actives have a fitted effect of over 65% in size
Target sequence (P80244 whole entry, looked up): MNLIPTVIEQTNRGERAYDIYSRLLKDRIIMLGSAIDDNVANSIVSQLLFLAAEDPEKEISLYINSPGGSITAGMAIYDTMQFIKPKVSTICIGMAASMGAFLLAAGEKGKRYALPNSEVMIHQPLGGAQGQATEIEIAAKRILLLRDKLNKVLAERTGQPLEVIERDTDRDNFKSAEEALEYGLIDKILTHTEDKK
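FRET quenching reversal measured ClpP activation: 10 microg/mL B. subtilis ClpP at pH 8 with the FRET-FV decapeptide, read at 430 nm after 320 nm excitation. The 20-min minus 0-min signal was scaled between DMSO/no-enzyme wells and ADEP (5.8 microM final).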
PINK1 modulator = A Quantitative High throughput Screen to Identify Chemical Modulators of PINK1 Expression. Potency, µM (top dose mostly 76.6 µM), inactives show top-dose activation (PINK1 increase), hits mostly activators. 410,000 tested, 0.2% active. PINK1 immunofluorescence, high-content cytometry, 24 h; active means well fitted activation curve with a large enough effect; inconclusive means small, poorly fitted or top-dose-only effect; cell line not stated here; further: % of control where 0% means no effect; nearly all actives have a fitted effect of over 65% in size
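Cells are seeded, rested 12 hours, then given compound at five concentrations or DMSO for 24 hours. After fixation, blocking and antibody staining, PINK1 amount and mitochondrial localization are scored; CCCP serves as control.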
Gal4-VP16 FLuc = VP16 counterscreen qHTS for inhibitors of ROR gamma transcriptional activity; Drosophila S2 Gal4-VP16 UAS-luciferase, luminescence, 20 h; Potency, µM (top dose mostly 53.6 µM), for inactives: at the top dose activity, negative = inhibition, actives largely listed as inhibitors; 310,000 tested, 3.5% active;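 further: Gal4-VP16 expression switched on by copper sulfate through the metallothionein promoter; on the % scale 0 is the no-effect control and ±100 the full control effect; nearly all actives have a fitted effect of over 50% in size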
Sfp inh = qHTS Assay for Inhibitors of Bacillus subtilis Sfp phosphopantetheinyl transferase (PPTase). 4'-phosphopantetheinyl transferase ffp (Bacillus subtilis), Q9F4F7. Biochemical Sfp PPTase activity, qHTS. Potency, µM, for inactives: largest response in the series, negative = inhibition, actives largely listed as inhibitors. 310,000 tested, 3.5% active;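 further: the enzyme is Sfp with the accession as filed and its product quenches rhodamine fluorescence; 0% = enzyme reaction without inhibitor and -100% = no enzyme wells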
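After 15 min at room temperature with compound, 15 nM Sfp received 5 uM rhodamine-CoA plus 12.5 uM BHQ-2-ybbR (50 mM Hepes pH 7.6, 10 mM MgCl2). Rate came from the fluorescence difference over 30 min, ex 525/em 598 nm.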
Epigenetic derep = Quantitative High-Throughput Screen for Regulators of Epigenetic Control | Potency, µM (highest dose often 53.9 µM), inactives show top-dose GFP activation, most hits filed as activators | murine LDR cells, GFP reporter derepression, 30 h | 280,000 tested, 0.2% active | AID 1865, 2009; further: % of control where 0% means no effect; nearly all actives have a fitted effect of over 60% in size
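GFP-positive cell count by laser-scanning cytometry (objects 20–120 um) after 30 h, 37 C compound exposure of murine LDR cells; reporter is CMV-GFP integrated at a silenced locus, inducible by HDAC or DNMT inhibitors.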
RORg inh = qHTS for inhibitors of ROR gamma transcriptional activity; Drosophila S2 Gal4-RORgamma UAS-luciferase reporter, 20 h; 310,000 tested, 5.4% active; Potency, µM (series often up to 53.6 µM), for the others: at the top dose activity change, negative = inhibition, usual class: inhibitors; further: on the % scale 0 is the no-effect control and ±100 the full control effect; nearly all actives have a fitted effect of over 60% in size
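Stably transfected Drosophila Schneider cells are the test system, with ROR gamma fused to Gal4 and luciferase under UAS control; luminescence is read after 20 hr of 700 uM copper sulfate induction at ambient temperature.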
Starred values were filed as active, the others as inactive; ? = inconclusive; . = not tested or not shown; [ ] = another dose, or the depositor's remark. Rows were chosen to be rich in hits. Some 8.1% of all compounds tested hit in one or more screens of this group. Unless noted, the call rests on the fitted dose curve; in most records, active means well fitted curve in the direction sought with a large enough effect; inconclusive means small, poorly fitted or top-dose-only effect, or another doubt; inactive means no such curve, though single readings can be large; an effect the other way counts as inactive or inconclusive. Potency means the concentration at half of the fitted maximal effect.

SMILES | ClpP mod | PINK1 modulator | Gal4-VP16 FLuc | Sfp inh | Epigenetic derep | RORg inh
COc1ccc(NC(=O)Cn2ncc3c2-c2ccccc2OC3)cc1Cl | 1.5% | 0.8% | . | . | 0.0% | .
OC(c1ccc2c(c1)CN(Cc1ccc3nsnc3c1)CCO2)C1CCCCC1 (stereo not drawn) | . | -0.3% | . | . | . | .
CCOC(=O)C1(Cc2ccccc2)CCCN(Cc2ccccn2)C1 (stereo not drawn) | . | -1.9% | -12.2% | 8.3% | 7.4% | 12.6µM*
CC1(C)CC(n2c(NCCO)nc3c(c2=O)C2(CCCC2)Cc2ccccc2-3)CCO1 (stereo not drawn) | 31.6µM* | 3.5%[38.3 µM] | 6.0% | -4.7% | 0.0% | -20.6%
COc1cc(C)ccc1OCCCOc1ccccc1Br | -1.3% | 9.9% | -23.0% | -10.4% | -1.1% | 12.6µM*
Cc1cccn(Cc2c(Cl)cccc2Cl)c1=O | . | 2.0% | . | . | . | .
CC(=O)NNC(=O)c1sc(=S)n2c1[nH]c(=O)c1sccc12 | . | 3.3% | -29.0% | 17.8µM* | -0.4% | ?
Cc1ccc2c(c1)-c1cc(C)nn1C(c1ccc3c(c1)OCO3)N2 (stereo not drawn) | 12.6µM* | 2.2% | 5.3%[0.365 µM] | 7.4% | -2.2% | ?
O=C(Nc1ccc(Cl)cc1)OCCN1CCN(Cc2ccccc2)CCC1=O | . | . | 1.9% | -4.1% | -5.3% | ?
CCOc1ccccc1N(CC(=O)NCC1CCCO1)C(=O)CCC(=O)Nc1ccccn1 (stereo not drawn) | ? | -1.4% | -18.3% | 11.0% | -0.1% | 35.5µM*
CCCN(Cc1cccs1)C(=O)Nc1cc(C)ccc1OC | 0.1% | 0.8% | . | . | -3.4% | .
COCC(=O)N(Cc1cc2ccc(C)cc2[nH]c1=O)c1ccc(OC)cc1 | ? | -2.1%[38.3 µM] | -0.5% | 6.6% | -1.0% | -13.0%
CCOC(=O)c1c(NC(=O)CNC2CCCCC2)sc(C)c1C | . | ? | -12.4% | ? | 0.0% | 1.41µM*
Oc1ccc(C(=S)N2CCCC2)cc1 | 1.3% | 0.1% | -2.3% | 20µM* | . | -4.3%
CCOC(=O)c1c(C)[nH]c(C)c1S(=O)(=O)N1CCC(C(=O)Nc2cc(Cl)ccc2OC)CC1 | -6.6% | 0.1% | . | . | -0.8% | .
CC(=O)N1CC[C@@H]2CC(=O)CC[C@@H]21 | . | . | -2.0%[96.6 µM] | -3.5% | -0.8%[96.6 µM] | -5.8%[96.6 µM]
COc1ccc(CNCC(O)(c2ccc(Cl)cc2)c2ccc(Cl)cc2)cc1OC | 4.5% | 0.5% | ? | 44.7µM* | -0.4% | -126.5%
COc1cc(/C=C/C(=O)Nc2ccc(OC)c(S(=O)(=O)N3CCOCC3)c2)ccc1OC(F)F | -0.3% | 11.8% | . | . | . | .
CCC(=O)Nc1cccc(NC(=S)NC(=O)c2ccc(C)cc2)c1 | -1.9% | 1.4% | 7.0% | ? | 1.4% | -11.1%
O=C(Nc1cc(S(=O)(=O)Nc2ccc(Cl)cc2)ccc1N1CCCCC1)c1ccc(F)cc1 | ? | ? | -26.1% | 14.1µM* | 3.0% | ?
CN(Cc1ccccc1)c1nc(-c2ccc(F)cc2)cc(C(F)(F)F)n1 | 5.0% | 1.1% | . | . | -2.2% | .
COc1cccc(C(=O)NCc2nc(-c3cccc(NC(=O)c4ccoc4C)c3)oc2C)c1OC | . | 0.0% | . | . | . | .
Cn1c(=O)c2c(nc(SCC(=O)N3c4ccccc4CCc4ccccc43)n2C)n(C)c1=O | -0.6% | 10µM* | 2.9% | -5.4% | 0.0% | -0.2%
CN(C(=O)CSc1nc2ccc(NC(=O)c3cccs3)cc2s1)c1ccccc1 | ? | -0.7% | . | . | -3.2% | .
Cc1cccc(C(=O)NC(=S)NNC(=O)c2cccs2)c1 | -1.7% | -0.5% | -18.1% | 1.0% | -3.1% | ?
CCC(=O)N1c2ccccc2CC1C(=O)NCc1ccc(OC(C)C)cc1 (stereo not drawn) | 0.8% | 3.6% | . | . | -2.4% | .
O=C(N/N=C/c1cn(-c2ccccc2)nc1-c1ccc2c(c1)OCCO2)c1ccncc1 | . | 0.6% | 5.01µM* | 15.4% | 0.0% | 2.24µM*
Fc1ccc2[nH]c3c(NCc4ccco4)ncnc3c2c1 | 4.3% | -0.2% | . | . | . | .
Cc1ccc(-c2nc3cc(Cl)ccc3o2)cc1 | 35.5µM* | 0.9% | -5.2% | -4.0% | -7.7% | 4.2%

Screens (PubChem BioAssay)
